Screens deposited in PubChem BioAssay by several laboratories.
The list is not random: actives were taken first. Their share in the collection is about 2.3%.
HSP90 refold inh: HSP90 inhibitors, primary screen, cell lysate, luminescence | Rabbit reticulocyte lysate, luciferase refolding luminescence, 3 h | inhibition, % at 5.6 µM | actives 0.91% (n = 290,000) | AID 1789, 2009;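 active means inhibition above the screen-wide mean plus 3 SD, computed separately per campaign, cut at about 16% in these data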;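 further: inhibitors lower the luminescence because luciferase stays unfolded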
SENP7 inh: SENP7 protease inhibitors, primary screen, biochemical, luminescence, uHTS; recombinant SENP7, Z-RLRGG-aminoluciferin luminescence, 40 min; inhibition, % at 5 µM; Sentrin-specific protease 7 (Homo sapiens), Q9BQF6; actives 1.5% (n = 330,000);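 active means inhibition above about 50% at the single test dose, limit read from the data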
LGR2 antag: inhibitors of bursicon-induced LGR2 CRE-luciferase signal, primary screen, cell-based, HEK293, CRE-luciferase reporter, bursicon stimulation. Drosophila bursicon receptor LGR2 (rickets). inhibition, % at 9.99 µM. bursicon-stimulated, 4 h. actives 0.35% (n = 380,000);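 active means drop in luminescence signal, shown as inhibition above about 50% in the replicate tests, limit read from the data, passing the limit was not always enough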;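 further: agonist challenge used bursicon conditioned medium at about half maximal strength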
SENP8 block-1: SENP8 protease inhibitors, primary screen, biochemical, luminescence. inhibition, % at 10 µM. Sentrin-specific protease 8 (Homo sapiens), Q96LD8. purified SENP8, Z-RLRGG-aminoluciferin cleavage. actives 1.2% (n = 330,000); in the data active means inhibition above about 50%
Target sequence (Q96LD8 whole entry, looked up): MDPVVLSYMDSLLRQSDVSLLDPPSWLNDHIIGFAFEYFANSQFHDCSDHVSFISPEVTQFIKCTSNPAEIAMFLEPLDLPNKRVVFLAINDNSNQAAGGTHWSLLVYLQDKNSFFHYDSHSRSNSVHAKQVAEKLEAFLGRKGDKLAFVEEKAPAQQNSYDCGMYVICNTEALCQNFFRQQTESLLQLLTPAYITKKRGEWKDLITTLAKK
SENP6 block: SENP6 protease inhibitors, primary screen, biochemical, luminescence, uHTS. Sentrin-specific protease 6 (Homo sapiens), Q9GZR1. Recombinant SENP6 catalytic domain, aminoluciferin luminescence. inhibition, % at 10 µM. actives 1.8% (n = 330,000);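 active means inhibition above about 50% at the single tested dose, limit read from the data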
Target sequence (Q9GZR1 628-1112 limits assumed): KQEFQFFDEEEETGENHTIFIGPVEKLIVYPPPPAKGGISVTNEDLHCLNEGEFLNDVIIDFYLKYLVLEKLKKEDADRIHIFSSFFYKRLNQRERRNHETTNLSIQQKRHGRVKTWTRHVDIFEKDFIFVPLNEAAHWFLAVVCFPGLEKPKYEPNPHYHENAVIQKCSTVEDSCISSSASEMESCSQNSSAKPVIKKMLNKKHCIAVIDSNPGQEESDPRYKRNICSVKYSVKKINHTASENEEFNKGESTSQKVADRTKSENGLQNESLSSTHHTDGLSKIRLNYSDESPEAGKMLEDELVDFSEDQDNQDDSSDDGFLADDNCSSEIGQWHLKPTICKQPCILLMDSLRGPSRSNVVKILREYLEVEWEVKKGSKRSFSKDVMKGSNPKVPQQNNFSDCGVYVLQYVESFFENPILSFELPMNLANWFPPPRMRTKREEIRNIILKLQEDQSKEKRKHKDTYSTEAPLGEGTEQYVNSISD
SENP8 block-2: human SENP8 protease inhibitors, primary screen, biochemical, fluorescence, Nedd8 protein substrate, uHTS; Sentrin-specific protease 8 (Homo sapiens), Q96LD8; recombinant SENP8; inhibition, % at 20 µM; actives 0.64% (n = 360,000); in the data active means inhibition mostly above about 40%, no sharp cut-off; inactive means mostly below about 27%
SENP8 conf: human SENP8 protease inhibitors, confirmation, biochemical, Nedd8 protein substrate, single concentration. inhibition, % at 25 µM. actives 15% (n = 1,400). purified SENP8, Nedd8-AMC/pro-Nedd8 cleavage fluorescence, 30 min. shares compounds with SENP8 block-2; in the data active means inhibition mostly above about 39%, no sharp cut-off; inactive means mostly below about 34%
Large screens that a line does not name were inactive (follow-up assays come after a bar, where shown).

CSCCC(NC(C)=O)C(=O)Oc1ccc2c3c(c(=O)oc2c1)CCCC3 (stereo not drawn)	none (no result: SENP7 inh, LGR2 antag, SENP8 block-1, SENP6 block)
O=C(Cn1nnc(-c2ccccc2)n1)Nc1ccc2c(c1)OCO2	none (no result: LGR2 antag)
COc1ccc(C(=O)N/C(=C\c2ccc(-c3cccc([N+](=O)[O-])c3)o2)C(=O)NCCCN2CCOCC2)cc1	SENP8 block-2 35 (no result: HSP90 refold inh, SENP7 inh, SENP8 block-1, SENP6 block) | SENP8 conf inactive
Cc1ccc(Sc2cc(NCCCO)c([N+](=O)[O-])c3nonc23)cc1	SENP8 block-2 43.9 | SENP8 conf 48.1
COc1ccc(CN(C)C[C@H]2OCCCC[C@@H](C)Oc3ccc(NS(C)(=O)=O)cc3C(=O)N([C@H](C)CO)C[C@H]2C)cc1	none (no result: HSP90 refold inh, SENP7 inh, SENP8 block-1, SENP6 block, SENP8 block-2)
CCCCOc1cc(NCc2ccccc2)c2ncn(C(C)C)c2c1	LGR2 antag 68, SENP8 block-2 51 (no result: HSP90 refold inh) | SENP8 conf 65
Oc1ccc(/C=N/NC(=S)Nc2cccnc2)cc1	none
COc1cc(=O)n(C)c2c(O)cccc12	SENP8 block-2 56 | SENP8 conf inactive
O=C(C[C@@H]1CC[C@H]2[C@@H](COC[C@H](O)CN2S(=O)(=O)c2ccccc2F)O1)NCc1ccccc1Cl	none (no result: HSP90 refold inh, SENP7 inh, SENP8 block-1, SENP6 block, SENP8 block-2)
COC(=O)C(CC(C)C)NC(=O)c1ccc([N+](=O)[O-])cc1 (stereo not drawn)	SENP8 block-2 43 (no result: LGR2 antag) | SENP8 conf inactive
O=C(Nc1ccc([N+](=O)[O-])cc1)Nc1ccc(N2CCOCC2)c2nonc12	LGR2 antag 67, SENP8 block-2 46 | SENP8 conf inactive
COCC(=O)N1C[C@H](C)[C@@H](OC)CN(C)C(=O)c2cc(NC(=O)NC(C)C)ccc2OC[C@@H]1C	none (no result: HSP90 refold inh, SENP7 inh, SENP8 block-1, SENP6 block, SENP8 block-2)
CCN(CC)C(=O)Cc1ccccc1	SENP8 block-2 42 (no result: HSP90 refold inh, LGR2 antag) | SENP8 conf inactive
Cc1ccccc1S(=O)(=O)N[C@H]1CC[C@@H](CCn2cc(Cc3ccccc3)nn2)O[C@@H]1CO	none (no result: HSP90 refold inh, SENP7 inh, SENP8 block-1, SENP6 block, SENP8 block-2)
CO[C@H]1CN(C)C(=O)c2cc(NC(=O)C3CC3)ccc2OC[C@H](C)NC[C@@H]1C	none (no result: HSP90 refold inh, SENP7 inh, SENP8 block-1, SENP6 block, SENP8 block-2)
Cc1ccnc(N/N=C/c2ccccc2)n1	none
COc1c(/C=N/Nc2ccc([N+](=O)[O-])cc2[N+](=O)[O-])c(C)nn1-c1ccccc1	SENP8 block-2 62 (no result: LGR2 antag) | SENP8 conf inactive
CC(C)CCSc1cc(NCCO)c([N+](=O)[O-])c2nonc12	SENP8 block-2 49.2 | SENP8 conf inactive
CCN1C(=S)SC(=O)C1=C1C=C(C)OC(C)=C1	SENP8 block-2 48 (no result: LGR2 antag) | SENP8 conf inactive
CCOc1cccc(/C=C/c2ccc3cccc(O)c3n2)c1OC	none
O=C(N[C@H]1CC[C@H](CCNS(=O)(=O)c2ccc(F)cc2)O[C@@H]1CO)C1CCCC1	none (no result: HSP90 refold inh, SENP7 inh, SENP8 block-1, SENP6 block, SENP8 block-2)
COc1ccc(CCNC(=O)CCC(=O)N2CCN(S(=O)(=O)c3ccc(Cl)cc3)CC2)cc1OC	SENP8 block-2 43.6 (no result: LGR2 antag) | SENP8 conf inactive
COC(=O)c1ccc(COc2c(F)c(F)cc(F)c2F)o1	none
O=C1CSC(c2c(F)cccc2Cl)N1c1cccc(F)c1 (stereo not drawn)	SENP8 block-2 44 (no result: LGR2 antag) | SENP8 conf inactive
C[C@H](O)C#Cc1ccc2c(c1)O[C@H](CN(C)C(=O)CN(C)C)[C@H](C)CN([C@@H](C)CO)S2(=O)=O	none (no result: HSP90 refold inh, SENP7 inh, SENP8 block-1, SENP6 block, SENP8 block-2)
C[C@@H]1CN([C@H](C)CO)C(=O)Cc2cc(NC(=O)c3ccncc3)ccc2O[C@H]1CN(C)Cc1ccc2c(c1)OCO2	none (no result: HSP90 refold inh, SENP7 inh, SENP8 block-1, SENP6 block, SENP8 block-2)
Cc1ccc(C(=O)Nc2nnn(C)n2)cc1	none (no result: LGR2 antag)
CCOc1cc(C(=S)N2CCOCC2)cc(Br)c1OS(=O)(=O)c1ccccc1	SENP8 block-2 42 | SENP8 conf 66
CCc1nnc(NC(=O)CSc2nc3c(cc2C#N)CCC3)s1	none (no result: LGR2 antag)
O=C(N/N=C/c1ccc([N+](=O)[O-])o1)c1cc(-c2cccc(Br)c2)nc2ccccc12	SENP8 block-2 41.2 (no result: LGR2 antag) | SENP8 conf inactive
O=C(C[C@@H]1CC[C@H](NC(=O)Cc2ccccn2)[C@@H](CO)O1)NCCc1ccncc1	none (no result: HSP90 refold inh, SENP7 inh, SENP8 block-1, SENP6 block, SENP8 block-2)
CC(=O)Oc1ccc2nc(/C=C/c3ccc(C=O)cc3)oc(=O)c2c1	none
CCc1ccc(C=C2SC(=S)N(CCCC(=O)Nc3ccc(C(=O)O)cc3)C2=O)cc1	none (no result: HSP90 refold inh, SENP7 inh, SENP8 block-1, SENP6 block)
Cc1nnc(SCc2ccccc2)nc1/C=C/NOCc1ccc(Cl)cc1Cl	SENP8 block-2 54 (no result: LGR2 antag) | SENP8 conf inactive
O=C(C1CCC(=O)N1Cc1ccccc1Cl)N1CCN(c2cccc(Cl)c2)CC1 (stereo not drawn)	SENP8 block-2 40 (no result: LGR2 antag) | SENP8 conf inactive
N#Cc1c(NC(=O)c2ccccc2Cl)n(Cc2ccccc2)c2nc3ccccc3nc12	none (no result: SENP7 inh, SENP8 block-1, SENP6 block)
CCCNC(=O)Nc1ccc2c(c1)OC[C@H](C)N(Cc1ccncc1)C[C@H](C)[C@H](OC)CN(C)C2=O	none (no result: HSP90 refold inh, SENP7 inh, SENP8 block-1, SENP6 block, SENP8 block-2)
C/C=C/c1ccc2c(c1)O[C@H](CN(C)C(=O)NC(C)C)[C@H](C)CN([C@H](C)CO)S2(=O)=O	none (no result: HSP90 refold inh, SENP7 inh, SENP8 block-1, SENP6 block, SENP8 block-2)
C[C@H](NC(=O)C[C@@H]1C=C[C@H](NC(=O)C2CC2)[C@H](CO)O1)c1ccccc1	none (no result: HSP90 refold inh, SENP7 inh, SENP8 block-1, SENP6 block, SENP8 block-2)
COc1cccc(-c2cc(C(=O)N3CCc4ccccc4C3)no2)c1	SENP8 block-2 58.1 (no result: LGR2 antag) | SENP8 conf 78.0
CC(C)[C@H](Nc1ccc(C(F)(F)F)cc1[N+](=O)[O-])C(=O)O	SENP8 block-2 41 | SENP8 conf inactive
CCCN1C=CC(=CC=C(C#N)C#N)C=C1	SENP8 block-2 50 | SENP8 conf inactive
CCOc1ccc(N2C(=O)Cc3ccccc3C2=O)cc1	SENP8 block-2 74.8 | SENP8 conf inactive
COc1ccc(NC(=O)Nc2ccccc2C(N)=O)cc1OC	none (no result: LGR2 antag)
CSc1nnc(C)c(/C=C/NOCc2cccc(F)c2)n1	SENP8 block-2 40 | SENP8 conf 57
C=CCn1c(SCC(=O)NCC)nnc1-c1cc2c(s1)CCC(CC)C2 (stereo not drawn)	none
COC(=O)CCCC1=CC2=CC(=O)C(C)(OC(=O)c3cccs3)C(=O)C2=CN1C1CC1 (stereo not drawn)	SENP8 block-2 41 (no result: HSP90 refold inh) | SENP8 conf 63
CCc1nnc(NC(=O)c2cc3c(s2)CCCCC3)s1	none
